Screening results from PubChem BioAssay.
In the library only some 21% were active in any assay of this set; here they are far more common.
Cycloheximide cs – affects cycloheximide protein synthesis inhibition readout, counter-screen. hit rate 12% among 300,000. max response, %. cell reporter, cycloheximide protein synthesis inhibition counterscreen. AID 2314; in the data active = max response mostly above about 13%, no sharp cut-off; inactive = mostly below about 14%; also: read at 38.3 µM for the half of the compounds with a filed dose; 0% is about no effect
AMA1-RON2 inh – disrupts binding of P. falciparum AMA1 to RON2 | Potency, µM (titrated, usually from 58.2 µM), for the others: top-dose activity change, negative = inhibition, most hits filed as inhibitors | AlphaScreen AMA1-biotinylated RON2 peptide binding | hit rate 0.2% among 360,000 | AID 720542;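 also: potency is read from the fitted curve at half-maximal effect; 0% = vehicle wells and -100% = peptide control; nearly all actives have a fitted effect of over 45% in size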
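AMA1 (3D7) with his tag at 25 nM final met compounds first, then biotinylated RON2 peptide at 25 nM; detection used donor plus acceptor beads, 10 µg/mL apiece, read by AlphaScreen after 30 min at room temperature.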
HCV inhibitor – HCV inhibition. Potency, µM (highest dose often 41.8 µM), without a hit: top-dose activity change, negative = inhibition, actives largely listed as inhibitors. Huh7.5.1 HCVcc-Cre infection, luciferase reporter, 44 h. hit rate 3.4% among 340,000; also: potency is read from the fitted curve at half-maximal effect; % is scaled to controls: 0 for no effect and ±100 for the full control effect
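HCVcc-Cre virus at an moi near 0.5 was added right after compound to cells cultured 4 h from seeding (1,000 cells/well). Luciferase activity was determined 44 h later, 15 min after substrate addition at RT.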
Pf growth 48h – inhibits P. falciparum growth in the first generation, 48 h | P. falciparum luciferase growth in erythrocytes, 48 h | Potency, µM (series often up to 28.7 µM), for inactives: at the highest dose activity change, negative = inhibition, usual class: inhibitors | hit rate 5.9% among 310,000 | AID 504832; also: potency is read from the fitted curve at half-maximal effect; % is scaled to controls: 0 for no effect and ±100 for the full control effect
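First compound was added to culture medium, then infected red cells at 0.1% parasitemia and 2% hematocrit (final). After incubation at 37 C under 5% CO2, luciferase detection reagent was dispensed and light output recorded.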
Shiga toxin inh – blocks Shiga toxin action in Vero cells; Vero cells, Shiga toxin protein synthesis inhibition reporter; inhibition, % at 38.7 µM; hit rate 9.2% among 290,000; in the data active = inhibition mostly above about 28%, no sharp cut-off; inactive = mostly below about 43%; also: 0% is about no effect
Pf growth 96h – P. falciparum growth inhibition at 96 hour, primary screen for plastid delayed-death inhibitors; P. falciparum luciferase reporter growth, 96 h; hit rate 6.9% among 320,000; Potency, µM (titrated, usually from 28.7 µM), inactives show at the top dose activity change, negative = inhibition, most hits filed as inhibitors; also: potency is read from the fitted curve at half-maximal effect; % is scaled to controls: 0 for no effect and ±100 for the full control effect
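Delayed-death screen, second-generation endpoint: infected erythrocytes, 2% hematocrit, 0.05% parasitemia final; 96 hours at 37 C, 5% CO2; luciferase detection reagent; luminescence decrease equals reduced growth.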
* hit, by the source's call; ? = inconclusive; . = no result shown; ! = not active in a repeat; [ ] = dose if it differs, or a comment. Unless noted, calls follow the shape of the dose curve; as a rule, active = well fitted curve in the direction sought with a large enough effect; inconclusive = small, poorly fitted or top-dose-only effect, or another doubt; inactive = no such curve, though single readings can be large; an effect the other way counts as inactive or inconclusive.

SMILES | Cycloheximide cs | AMA1-RON2 inh | HCV inhibitor | Pf growth 48h | Shiga toxin inh | Pf growth 96h
O=C1C(Cl)=C(NC2CCCCC2)C(=O)N1c1ccc(Cl)cc1 | 25.4* | 36.5% | 7.8% | ? | 52.9* | 9.28µM*
Cc1nc(-c2cccc(NC(=O)c3ccco3)c2)cs1 | 26.7* | 4.2% | -28.3% | ? | 45.0 | -21.8%
Cn1c(=O)oc2cc(S(=O)(=O)NCCC(=O)N3CCN(c4ccccc4)CC3)ccc21 | 3.2 | 0.1% | 3.6% | ? | 8.0 | 13.1µM*
Cc1cc(NC(=O)c2cc3n(n2)C(C(F)(F)F)CC(c2ccco2)N3)n(-c2ccccc2)n1 (configuration not stated) | -2.1 | 1.3% | ? | 9.28µM* | -12.2 | ?
N#C/C(=C\c1c(N2CCCCCC2)nc2ccccn2c1=O)C(N)=O | -2.3 | -4.4% | 5.9% | -1.9% | 3.5 | -19.3%
CCOc1ccc(N(CC(=O)Nc2ccccc2Cl)S(C)(=O)=O)cc1 | 28.1* | 0.0% | -18.5% | 0.0% | 74.1* | ?
O=c1[nH]c2ccccc2c(O)c1-[n+]1ccccc1 | -1.2 | -9.4% | 12.7% | 3.0% | 43.2 | 13.6%
CN(CCC#N)C(=O)COC(=O)c1ccccc1C(=O)c1ccc(Cl)c([N+](=O)[O-])c1 | 14.5 | 2.5% | 2.82µM* | -22.6% | -3.0 | -22.8%
CC(=O)c1cccc(NC(=O)C2Cc3c(-c4cccc(C(N)=O)c4)ccnc3O2)c1 (configuration not stated) | . | -1.9% | . | . | . | .
COc1ccccc1C(=O)N1CCN(C(=O)c2oc3ccc(C)cc3c2C)CC1 | 5.0 | -11.1% | 3.2% | -24.0% | 37.0 | ?
CCCN1CCC(=O)N([C@H](CSc2ccc(C)cc2)c2ccccc2)CC1 | 22.6* | 1.2% | -0.8% | ? | 46.1* | ?
CCc1nc2ccc(C(=O)NCCCN(C)C)cn2c1N(C)CCCc1ccccc1 | . | -10.9% | . | . | . | .
CC1(C(=O)NS(=O)(=O)C2CC2)CCCN(C(=O)/C=C/c2ccccc2)C1 (configuration not stated) | . | -4.8% | . | . | . | .
COc1ccc(/C(N)=C/C(=O)C(C)(C)C)cc1 | 18.8* | -1.4% | 12.4% | 76.0% | 60.2 | 64.8%
Cc1csc(NC(=O)CSc2nnc(NC(=O)NC(C)(C)C)s2)n1 | . | -0.2% | 6.7% | -47.4% | . | ?
COc1cc(/C=C\C(=O)NCc2ccc3c(c2)cc(C)n3C)cc(OC)c1OC | -3.3 | -19.9% | 5.0%[8.37 µM] | 11.7µM* | 23.2 | 7.38µM*
COc1ccc(NC(=O)CN(C)C(=O)CSCc2ccc(C)cc2)cc1 | . | 8.5% | 0.1% | ? | . | ?
COc1ccccc1NC(=O)C(C)N(C)Cc1ccc(Cl)s1 (configuration not stated) | 4.1 | ? | -19.0% | 8.28µM* | 10.5 | ?
CSCC[C@H](NC(=O)[C@@H]1CSC2c3ccccc3C(=O)N21)C(=O)N1CCC[C@H]1CO (some centres not stated) | -0.5 | -2.2% | 3.1% | 18.4% | -3.1 | -11.5%
Cc1ccc(Cn2ccc(NC(=O)c3noc4c3CCCCC4)n2)cc1 | 9.5 | 7.4% | ? | 58.8% | 45.7 | 6.4%
O=C(Nc1ccc([N+](=O)[O-])cc1)N1CCc2ccccc2C1 | 37.6* | -2.1% | 10µM* | ? | . | 47.1%
COc1ccccc1NC(=O)C(C)N(C)CC(=O)Nc1cccc2ccccc12 (configuration not stated) | . | 59.8% | -16.4% | . | . | .
COc1ccc(-n2cnc3c(sc4nc(N5CCOCC5)c5c(c43)CCCC5)c2=O)cc1 | 6.5 | 2.7% | -11.9% | -2.2% | -6.6 | 2.94µM*
COc1ccc(NC(=O)CSc2nnc3n2CCCCC3)cc1S(=O)(=O)N(C)C | . | -9.6% | . | . | . | .
Cc1onc(-c2ccccc2Cl)c1C(=O)NCc1ccc2c(c1)cc(C)n2C | -5.0 | -26.2% | ? | 10.4µM* | 2.0 | ?
SMILES | Cycloheximide cs | AMA1-RON2 inh | HCV inhibitor | Pf growth 48h | Shiga toxin inh | Pf growth 96h
O=C(CN1CCCCC1)Nc1cccc(Br)c1 | 14.6* | 12.4% | 14.1% | 17.2% | 20.4 | ?
CC(=O)C1=C(C)NC(SCc2cccc3ccccc23)=C(C#N)C1c1ccco1 (configuration not stated) | -2.4 | 21.3% | ? | 10.4µM* | -0.9 | 2.94µM*
O=C(c1ccccc1)N1CCN(C(=O)C23CC4CC(CC(C4)C2)C3)CC1 | -3.1 | -9.6% | 0.9% | ? | -4.2 | 43.4%
CCC1CN(C(=O)NCc2cccc(OC)c2)c2cc(Cl)ccc2O1 (configuration not stated) | -2.2 | 2.0% | 5.62µM* | ? | -5.6 | 25.4%
CCOCCCNC(=O)CCNS(=O)(=O)c1ccc(C)cc1 | -2.1 | -2.9% | -2.9% | 4.5% | -10.3 | 9.28µM*
COc1ccc(NC(=O)c2ccccn2)cc1OC | 61.4* | 14.1% | -10.4% | 176.6% | 90.5* | 222.3%
Cc1cccc(NC(=O)Nc2ccc(C#N)cc2)n1 | 17.6* | 2.8% | 3.8% | -7.4% | 17.3 | ?
O=C(Cc1coc2cc3c(cc12)CCC3)NC1CCCCCCC1 | 12.4* | 22.5% | 12.9% | 8.4% | 2.3 | 29.1%
OCCN1CCN(c2cc(-c3ccc4ccccc4c3)nc3ccnn23)CC1 | . | 41.0% | . | . | . | .
Cc1ccc(NC(=O)CCNC(=O)c2ccc(Br)cc2)nc1 | 17.9* | 0.0% | 9.0% | 33.9% | 56.3* | 33.7%
Cc1cc(C)nc(SCC(=O)c2ccc(O)c(O)c2)n1 | 10.8 | 27.4% | -24.8% | ? | 11.3 | 2.7%
COC(=O)c1ccc(Cn2cnc3c(sc4nc(N5CCOCC5)c5c(c43)CCCC5)c2=O)o1 | 3.5 | -12.2% | 11.2µM*! | 1.65µM* | -1.9 | 26.1%
CS(=O)(=O)N1CCCCC1c1cc(C(=O)NCc2ccc(Cl)c(Cl)c2)no1 (configuration not stated) | . | -10.1% | . | . | . | .
CCCNC(=O)c1ccccc1NS(=O)(=O)c1ccc2c(c1)OCCO2 | 1.0 | 19.5% | 2.1% | 9.28µM* | 10.4 | -15.9%
COCC(=O)Nc1ccc([N+](=O)[O-])cc1C | -2.2 | -9.7% | -5.1% | -6.9% | -11.1 | -34.3%
CCn1nnc2cc(C(=O)Nc3cc(OC)cc(OC)c3)ccc21 | . | 11.9% | ? | 9.7% | . | 38.7%
O=C(O)C(Cc1ccc(Cl)cc1)NS(=O)(=O)c1ccc(Cl)cc1 (configuration not stated) | -4.2 | -8.3% | 7.5% | . | -4.3 | 26.0%
O=C(O)c1ccc(Cl)c(NCc2cccs2)c1 | -3.3 | 0.9% | 7.2% | 0.2% | -7.2 | -24.8%
COc1cccc(NC(=O)c2cc(-c3ccc(C)o3)nc3ccccc23)c1 | 7.1 | -5.5% | ? | ? | 14.9 | -42.0%
COc1cc(C)ccc1S(=O)(=O)NC(=O)C1(C)CCN1C(=O)Cc1ccccc1Cl (configuration not stated) | . | -9.9% | . | . | . | .
C/C(=N\NC(=S)NCc1ccccc1)c1ccc2c(c1)OCCO2 | 18.2 | 10.1% | ? | 11.5% | 92.8* | ?
